# “And” between values parts separate entries of the source, which are not always exact repeats. Equal values may be shown once. Records with an inconclusive call do not appear. Where a call stands in place of a potency, no number is given. More than one record can exist for a structure, and the calls need not agree. The source made the active and inactive calls. Unless noted, calls come from the whole dose curve; as a rule, active = well fitted curve in the direction sought with a large enough effect in the repeat runs; inconclusive = weak or mixed curves; inactive = no such curve, though single readings can be large; an effect the other way counts as inactive or inconclusive.
# Key:
# [1] = qHTS assay to test for compound auto fluorescence at 535 nm (green) in HEK293 cells (AID 720680)
# [2] = qHTS assay to test for compound auto fluorescence at 460 nm (blue) in HEK293 cell free culture (AID 720681)
# Outline: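 Blue fluorescence (Ex 405/Em 460 nm, triamterene-equivalent) was read immediately after pin transfer of compound or DMSO into medium (DMEM, 10% FBS) without cells.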
# [3] = qHTS assay to test for compound auto fluorescence at 535 nm (green) in HEK293 cell free culture (AID 720682)
# Outline: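 Using fluorescein as calibrant, autofluorescence was quantified at 485/535 nm in cell-free DMEM containing 10% FBS after pintool addition of compound or vehicle.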
# [4] = qHTS assay to test for compound auto fluorescence at 590 nm (red) in HEK293 cell free culture (AID 720683)
# Outline: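 Red-channel autofluorescence of compounds in culture medium (DMEM, 10% FBS), no cells, measured at 540/590 nm. Rose Bengal sodium is the reference fluorophore for equivalence.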
# [5] = qHTS assay to test for compound auto fluorescence at 590 nm (red) in HepG2 cell free culture (AID 720684)
# Outline: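 Plate contents were MEM with 10% FBS plus test compound or DMSO, no cells. Fluorescence was recorded with 540 nm excitation and 590 nm emission.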
# [6] = qHTS assay to test for compound auto fluorescence at 460 nm (blue) in HepG2 cell free culture (AID 720685)
# Outline: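 Compound (23 nL) or DMSO pinned into cell-free MEM with 10% FBS; blue fluorescence read at 405/460 nm excitation/emission, expressed as auto-fluorescence equivalency to triamterene.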
# [7] = qHTS assay to test for compound auto fluorescence at 535 nm (green) in HepG2 cell free culture (AID 720686)
# [8] = qHTS assay to test for compound auto fluorescence at 460 nm (blue) in HepG2 cells (AID 720687)
# Outline: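 Blue-channel autofluorescence (Ex/Em 405/460 nm, triamterene-equivalent) was measured after 1 hr compound exposure at 37 C, 5% CO2. Cells were HepG2, plated overnight at 37 C in MEM plus 10% FBS.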
# [9] = qHTS assay to identify small molecule antagonists of the glucocorticoid receptor (GR) signaling pathway - cell viability counter screen (AID 720693); note: nearly all actives have a fitted effect of over 55% in size; note: potency is the fitted concentration of half-maximal effect
# [10] = qHTS assay for identifying genotoxic compounds that show differential cytotoxicity against isogenic chicken DT40 cell lines with known DNA damage response pathways - wild type cell line (AID 743012); note: nearly all actives have a fitted effect of over 60% in size; note: potency is the fitted concentration of half-maximal effect
# Outline: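 First, wild type DT40 cells were plated at 300 per well and equilibrated about 0.5 h at 37 C/5% CO2. Next, compounds in DMSO were added and exposure lasted 40 h. Finally, CellTiter-Glo was added for 30 min at room temperature and luminescence recorded.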
# [11] = qHTS assay for identifying genotoxic compounds that show differential cytotoxicity against isogenic chicken DT40 cell lines with known DNA damage response pathways - Rev3 mutant cell line (AID 743014); note: nearly all actives have a fitted effect of over 55% in size; note: potency is the fitted concentration of half-maximal effect
# [12] = qHTS assay for identifying genotoxic compounds that show differential cytotoxicity against isogenic chicken DT40 cell lines with known DNA damage response pathways - Rad54/Ku70 mutant cell line (AID 743015); note: nearly all actives have a fitted effect of over 60% in size; note: potency is the fitted concentration of half-maximal effect
# [13] = qHTS assay to identify small molecule antagonists of the androgen receptor (AR) signaling pathway - cell viability counter screen (AID 743033; note: nearly all actives have a fitted effect of over 45% in size; note: potency is the fitted concentration of half-maximal effect)
# [14] = qHTS assay to identify small molecule antagonists of the androgen receptor (AR) signaling pathway using the MDA cell line - cell viability counter screen (AID 743041; note: nearly all actives have a fitted effect of over 45% in size; note: potency is the fitted concentration of half-maximal effect)
# Outline: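 R1881-driven MDA-kb2 AR-luc cells, 3,000/well, were dosed with library compounds for 16 h; cell health came from CellTiter-Fluor fluorescence in the reporter wells.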
# [15] = target: Androgen receptor (Homo sapiens) (UniProt P10275); test: qHTS assay to identify small molecule agonists of the androgen receptor (AR) signaling pathway using the MDA cell line (AID 743040; note: nearly all actives have a fitted effect of over 20% in size)
# Chain of Androgen receptor (Homo sapiens) (P10275 whole entry, looked up): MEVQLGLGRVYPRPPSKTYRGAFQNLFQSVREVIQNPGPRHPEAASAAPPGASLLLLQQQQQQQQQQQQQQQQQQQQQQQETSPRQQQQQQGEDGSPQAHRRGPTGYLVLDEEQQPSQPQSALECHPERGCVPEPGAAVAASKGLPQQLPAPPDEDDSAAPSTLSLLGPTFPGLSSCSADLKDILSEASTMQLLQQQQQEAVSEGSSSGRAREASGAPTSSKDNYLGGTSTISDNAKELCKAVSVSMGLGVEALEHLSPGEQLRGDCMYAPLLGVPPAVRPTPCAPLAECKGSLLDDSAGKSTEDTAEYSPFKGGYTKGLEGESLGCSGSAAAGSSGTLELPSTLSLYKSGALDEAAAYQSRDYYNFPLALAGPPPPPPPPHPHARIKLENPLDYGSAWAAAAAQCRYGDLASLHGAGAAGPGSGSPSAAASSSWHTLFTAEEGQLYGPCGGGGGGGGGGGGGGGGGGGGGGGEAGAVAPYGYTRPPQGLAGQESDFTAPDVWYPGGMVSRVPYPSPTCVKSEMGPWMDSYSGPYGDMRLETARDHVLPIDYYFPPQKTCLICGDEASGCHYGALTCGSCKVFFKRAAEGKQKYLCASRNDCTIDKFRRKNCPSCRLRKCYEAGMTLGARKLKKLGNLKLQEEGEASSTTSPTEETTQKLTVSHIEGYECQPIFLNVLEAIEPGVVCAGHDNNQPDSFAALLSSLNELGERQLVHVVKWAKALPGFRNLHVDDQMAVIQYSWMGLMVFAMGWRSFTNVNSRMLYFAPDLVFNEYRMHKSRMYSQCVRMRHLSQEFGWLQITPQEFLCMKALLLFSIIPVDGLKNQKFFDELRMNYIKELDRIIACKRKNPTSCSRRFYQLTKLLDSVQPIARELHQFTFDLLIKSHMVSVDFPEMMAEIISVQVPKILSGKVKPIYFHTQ
# Outline: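 After a 5 h incubation at 37C and 0% CO2, MDA-kb2 reporter cells were dosed with compounds in DMSO and kept 16 h under the same conditions. Luciferase activity was then read as luminescence with ONE-Glo.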
# [16] = target: Androgen receptor (Homo sapiens) (UniProt P10275); test: qHTS assay to identify small molecule antagonists of the androgen receptor (AR) signaling pathway (AID 743035; active = well fitted inhibition curve with a large enough effect in the signal ratio in the repeat runs, not every such curve was filed as active; the % refers to the signal ratio; note: potency is the fitted concentration of half-maximal effect)
# Outline: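 Beta-lactamase FRET read (2 h RT incubation with LiveBLAzer B/G) following 16 h of compound plus R1881 treatment of AR-UAS-bla HEK293 cells, which had been pre-incubated 4 h at 37C.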
# [17] = target: Androgen receptor (Homo sapiens) (UniProt P10275); test: qHTS assay to identify small molecule agonists of the androgen receptor (AR) signaling pathway (AID 743036; active = well fitted activation curve with a large enough effect in the signal ratio in the repeat runs, with a control signal flat, not every such curve was filed as active; the % refers to the signal ratio)
# Outline: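 In this Tox21 qHTS, 2,000 HEK293 AR-bla cells per well were incubated with compounds for 16 h at 37C and 5% CO2. Fluorescence intensity was recorded 2 h after adding LiveBLAzer B/G FRET substrate at room temperature.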
# [18] = target: Androgen receptor (Homo sapiens) (UniProt P10275); test: qHTS assay to identify small molecule antagonists of the androgen receptor (AR) signaling pathway using the MDA cell line (AID 743042; note: nearly all actives have a fitted effect of over 55% in size)
# Outline: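 Antagonist mode: compounds plus R1881 agonist added to MDA-kb2 AR-luc cells, incubated 16 h at 37C. Luciferase reporter luminescence quantified, with multiplexed CellTiter-Fluor readout for cell viability.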
SMILES,outcome [1],Potency [2],outcome [3],Potency [4],Potency [5],Potency [6],Potency [7],Potency [8],Potency [9],Potency [10],Potency [11],Potency [12],Potency [13],Potency [14],Potency [15],Potency [16],Potency [17],Potency [18]
CCOC(=O)O[C@H](C)OC(=O)c1ccc2c(c1)cc(C(=O)NC1CCN(C(C)C)CC1)n2Cc1cc(-c2ccc(Cl)s2)on1,inactive,inactive,inactive,inactive,inactive,inactive,inactive,inactive,20.4 µM (active),6.41 µM (active),11.4 µM (active),11.4 µM (active),7.25 µM (active),57.1 µM (active),–,–,–,–
CCCC(c1cc(C(C)(C)C)c(O)cc1C)c1cc(C(C)(C)C)c(O)cc1C,inactive,inactive,inactive,inactive,inactive,inactive,inactive,inactive,11.1 µM (active),12.3 µM (active),12.3 µM (active),12.3 µM (active),22.1 µM (active),27.6 µM (active),–,–,–,–
CC/C(=C(\c1ccc(O)cc1)c1ccc(OCCN(C)C)cc1)c1ccccc1,inactive,inactive,inactive,inactive,inactive,inactive,inactive,inactive,24.6 µM (active),2.74 µM (active),0.434 µM (active),1.09 µM (active),15.5 µM (active),inactive,inactive,–,–,–
O=[N+]([O-])c1cc([N+](=O)[O-])c2ccc(S(=O)(=O)O)cc2c1O,inactive,inactive,inactive,inactive,inactive,inactive,inactive,inactive,inactive,inactive,inactive,inactive,inactive,27.1 µM (active),–,–,–,–
OC1(c2ccc(Cl)c(C(F)(F)F)c2)CCN(CCCC(c2ccc(F)cc2)c2ccc(F)cc2)CC1,inactive,inactive,inactive,inactive,inactive,inactive,inactive,inactive,15.1 µM (active),4.22 µM (active),7.5 µM (active),5.96 µM (active),19 µM (active),inactive,–,–,–,–
Cc1c(C)c2c(c(C)c1O)CCC(C)(COc1ccc(CC3SC(=O)NC3=O)cc1)O2 (centres undefined),inactive,inactive,inactive,inactive,inactive,inactive,inactive,inactive,inactive,10.6 µM (active) and 17.2 µM (active),26.6 µM (active) and 15.4 µM (active),10.6 µM (active) and 24.3 µM (active),inactive and 24.5 µM (active),inactive,inactive,–,–,–
O=C(Nc1cccc(Cl)c1)OCC#CCCl,inactive,inactive,inactive,inactive,inactive,inactive,inactive,inactive,54.9 µM (active),24.3 µM (active),21.7 µM (active),13.7 µM (active),49 µM (active),–,–,–,–,–
Cc1ccc(-n2nc(C(C)(C)C)cc2NC(=O)Nc2ccc(OCCN3CCOCC3)c3ccccc23)cc1,inactive,inactive,inactive,inactive,inactive,inactive,inactive,inactive,inactive,18.8 µM (active),26.6 µM (active),26.6 µM (active),inactive,inactive,–,–,–,–
CCCCCCCCCCCCCCCC(=O)OC[C@H](O)[C@H]1OC(=O)C(O)=C1O,inactive,inactive,inactive,inactive,inactive,inactive,inactive,inactive,inactive,inactive,inactive,inactive,inactive,inactive,inactive,inactive,inactive,–
CCCCCCCCNC(C)C(O)c1ccc(SC(C)C)cc1 (centres undefined),inactive,inactive,inactive,inactive,inactive,inactive,inactive,inactive,10.7 µM (active),1.88 µM (active),1.68 µM (active),1.68 µM (active),21.3 µM (active),–,inactive,–,–,inactive
CCCCCCCC[N+](CCCCCCCC)(CCCCCCCC)CCCCCCCC,inactive,inactive,inactive,inactive,inactive,inactive,inactive,inactive,7.75 µM (active),2.43 µM (active),1.37 µM (active),1.37 µM (active),0.308 µM (active),4.32 µM (active),–,–,–,–
Oc1ccc(Cl)cc1Sc1cc(Cl)ccc1O,inactive,inactive,inactive,inactive,inactive,inactive,inactive,inactive,16.9 µM (active) and 19.5 µM (active),10.6 µM (active) and 30.6 µM (active),11.9 µM (active) and 19.3 µM (active),16.8 µM (active) and 24.3 µM (active),21.3 µM (active) and 13.8 µM (active),29.8 µM (active) and 61 µM (active),–,–,–,–
CC1=C(/C=C/C(C)=C/C=C/C(C)=C/C=O)C(C)(C)CCC1,inactive,inactive,inactive,inactive,inactive,inactive,inactive,inactive,24.4 µM (active),13.6 µM (active),9.63 µM (active),12.1 µM (active),21.8 µM (active),–,–,–,–,–
CC(C)(C)C(=O)OCOC(=O)C1N2C(=O)CC2S(=O)(=O)C1(C)C (centres undefined),inactive,inactive,inactive,inactive,inactive,inactive,inactive,inactive,inactive,inactive,inactive,inactive,inactive,inactive,inactive,6.74 µM (active),inactive,inactive

# Source: PubChem BioAssay (Tox21)
